# Activity calls are given as the source filed them.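 Rule for the calls, unless noted: active = a full or partial loss of lipid-probe fluorescence in the fish gall bladder, intestine or both, judged by eye; inactive = no fluorescence loss, or compound toxic to the fish.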
# Assays:
# [1] = inhibitors of TNFa-induced NFkB p65 translocation, primary screen, imaging, HUVEC, MLSMR starter and 10KST1 sets (AID 438;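 active = inhibition above 20% together with a positive visual image hit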;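 note: compound added about 3h40 before a 20 min TNFalpha stimulation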;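 for inhibition: signal is the nuclear over cytoplasmic p65 intensity ratio per well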); settings: HUVEC TNFa-induced p65 nuclear translocation; cell count: measured here: nuclei count (cytotoxicity indicator), at 2.08 µM; inhibition: at 2 µM, stronger effect = higher value, 0% TNFa-plus-vehicle, 100% no-TNFa wells
# [2] = inhibitors of E-selectin induction by TNFa, primary screen, imaging, HUVEC, immunofluorescence, MLSMR starter and 10KST1 sets (AID 487;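 active = visually confirmed hit in the image check and inhibition above 20%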;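 for inhibition: signal is fraction of cell area covered by stained E-selectin grains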;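 for nuclei count: 100% = median nuclei count of all wells on the same plate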); settings: HUVEC TNFalpha-induced E-selectin immunofluorescence imaging, at 2 µM; inhibition: stronger effect = higher value; nuclei count: measured here: cell number, toxicity
# [3] = DUSP6 inhibitors restoring Erk phosphorylation by chemical complementation, primary imaging in DUSP6-transfected HeLa (AID 609;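 active = compounds giving at least 50% inhibition in the cell-based MKP-3 phosphatase rescue imaging test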;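 for inhibition: phospho-Erk level distribution per well compared with pooled transfected vehicle control wells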); settings: HeLa MKP-3 transfected, phospho-Erk imaging KS statistic, at 10 µM, cells stimulated with TPA for 15 min
# [4] = target: Dual specificity protein phosphatase 6 (Homo sapiens) (UniProt Q16828); test: as above; settings: HeLa MKP-3 transfected, phospho-Erk imaging KS statistic; at 10 µM; stronger effect = higher value; cells stimulated with TPA for 15 min
# [5] = target: Voltage-gated potassium channel subunit beta-2 (Rattus norvegicus) (UniProt P62483); test: KvBeta enzyme negative modulators, primary screen, biochemical, NADPH fluorescence (AID 622;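 active = fluorescence slope higher than the sample average by over 3 SD, cut at about -0.22 in these data, passing the limit was not always enough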;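 note: slope of raw intensity against log time taken from 70 to 1610 s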); settings: recombinant KvBeta, 4-cyanobenzaldehyde reduction, at 10 µM, stronger effect = higher value
# [6] = target: Voltage-gated potassium channel subunit beta-2 (Rattus norvegicus) (UniProt P62483); test: KvBeta positive modulators, primary screen, biochemical, NADPH fluorescence (AID 623;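 active = NADPH fluorescence slope more negative than the mean of all samples by about 3 SD, 99.7% confidence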;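 note: fluorescence intensity change per second fitted from 20 to 320 s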); settings: Recombinant KvBeta, NADPH fluorescence decrease slope, 10 min; at 10 µM; stronger effect = lower value
# [7] = target: Muscarinic acetylcholine receptor M4 (Homo sapiens) (UniProt P08173); test: compounds altering M4/GIRK thallium flux, either direction, primary screen, M4 allosteric agonist project, cell-based, HEK293 M4/GIRK, BTC-AM (AID 625;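 active = fluorescence slope after compound addition differing from the mean of all tested samples at 99.7% confidence, mostly higher but some lower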;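 note: thallium influx through GIRK channels coupled to M4 in HEK293 cells with BTC-AM dye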); settings: at 10 µM, actives lie on both sides
# [8] = inhibitors of larval lipid processing in zebrafish, primary screen, whole organism, PED6 fluorescence, gall bladder and intestine (AID 686); settings: Zebrafish larvae PED6 lipid processing, fluorescence scoring; screened at 20 µM (by protocol);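 note: larvae 5 to 7 days old with five fish per well; signal comes from phospholipase A2 cleavage of quenched PED6 carried via bile; overnight exposure to compound and PED6 before scoring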
# [9] = inhibitors of Chlamydomonas gravitaxis, primary screen, whole organism, Chlamydomonas reinhardtii, WT vs cilia-less mutant, absorbance, 96-well (AID 463189;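 active = inhibition at or above 50% relative to wild type and mutant plate controls; inactive = inhibition below 50%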;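 note: 0% = wild type cc124 cells in DMSO and 100% = ciliumless bld1 mutant cells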); settings: OD600 absorbance, 2 days, at 10 µM, stronger effect = higher value
# [10] = measured here: cell density z-score
# [11] = measured here: nuclear c-Myc green intensity z-score
# [12] = measured here: nuclear pErk red intensity z-score, stronger effect = higher value
# Chain of Voltage-gated potassium channel subunit beta-2 (Rattus norvegicus) (P62483 whole entry, looked up): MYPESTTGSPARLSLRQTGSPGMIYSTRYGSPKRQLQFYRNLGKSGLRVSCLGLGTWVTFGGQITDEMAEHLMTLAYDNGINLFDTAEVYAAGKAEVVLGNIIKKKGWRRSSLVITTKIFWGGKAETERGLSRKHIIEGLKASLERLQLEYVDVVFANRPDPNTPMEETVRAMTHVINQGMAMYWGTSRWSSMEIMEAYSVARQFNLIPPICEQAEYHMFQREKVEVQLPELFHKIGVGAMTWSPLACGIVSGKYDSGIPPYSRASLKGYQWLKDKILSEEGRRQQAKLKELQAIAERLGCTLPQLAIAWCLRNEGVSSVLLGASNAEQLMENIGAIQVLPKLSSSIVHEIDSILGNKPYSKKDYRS
# Chain of Muscarinic acetylcholine receptor M4 (Homo sapiens) (P08173 whole entry, looked up): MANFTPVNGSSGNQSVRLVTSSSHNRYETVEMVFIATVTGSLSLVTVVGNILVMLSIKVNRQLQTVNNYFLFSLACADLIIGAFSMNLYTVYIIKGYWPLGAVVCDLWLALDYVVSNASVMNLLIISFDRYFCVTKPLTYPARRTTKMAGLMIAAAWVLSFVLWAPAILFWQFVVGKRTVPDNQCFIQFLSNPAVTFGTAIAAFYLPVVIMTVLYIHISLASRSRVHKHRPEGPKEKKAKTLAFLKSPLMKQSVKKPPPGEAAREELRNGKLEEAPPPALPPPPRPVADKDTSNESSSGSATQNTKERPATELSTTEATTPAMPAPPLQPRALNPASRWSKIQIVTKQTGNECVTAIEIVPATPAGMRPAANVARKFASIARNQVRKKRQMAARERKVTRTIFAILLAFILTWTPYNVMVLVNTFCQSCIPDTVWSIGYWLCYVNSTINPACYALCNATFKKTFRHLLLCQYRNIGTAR
# Chain of Dual specificity protein phosphatase 6 (Homo sapiens) (Q16828 whole entry, looked up): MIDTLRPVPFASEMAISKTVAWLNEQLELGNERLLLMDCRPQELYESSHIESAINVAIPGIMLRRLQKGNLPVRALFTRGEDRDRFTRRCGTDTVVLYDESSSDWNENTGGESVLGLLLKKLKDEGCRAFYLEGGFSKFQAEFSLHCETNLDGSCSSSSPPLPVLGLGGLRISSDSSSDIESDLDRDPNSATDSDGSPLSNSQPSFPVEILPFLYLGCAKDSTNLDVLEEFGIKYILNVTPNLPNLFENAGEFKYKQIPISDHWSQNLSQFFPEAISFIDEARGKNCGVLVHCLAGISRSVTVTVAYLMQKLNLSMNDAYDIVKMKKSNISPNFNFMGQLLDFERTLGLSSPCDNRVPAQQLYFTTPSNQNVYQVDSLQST
SMILES,cell count [1],inhibition [1],inhibition [2],nuclei count [2] [%],"z-score [3, 10]","z-score [3, 11]","z-score [3, 12]",inhibition [4],fluorescence slope [5],NADPH fluorescence slope [6],fluorescence slope [7],outcome [8],inhibition [9]
CC1N(O)C(c2ccc(Cl)cc2Cl)N(O)C1(C)C (stereo not given),482,1.9% (inactive),-3.5% (inactive),94.1,-0.283,-1.5,1.54,7.93% (inactive),-0.347 (inactive),9.2e-07 (inactive),0.00632 (inactive),inactive,43.1% (inactive)
CCOC(=O)c1c(C)n(C)c2ccc(OC)c(NC(=O)CN3CCC4(CC3)OCCO4)c12,690,-4.9% (inactive),-157% (inactive),178,0.288,0.471,0.00411,-10.1% (inactive),-0.44 (inactive),-4.5e-05 (inactive),0.00438 (inactive),inactive,-0.554% (inactive)
CCOCCn1c(SC)nc2c1c(=O)[nH]c(=O)n2C,498,6.3% (inactive),-6% (inactive),122,1.57,-1.62,0.579,12.8% (inactive),-0.529 (inactive),-3.7e-05 (inactive),0.00609 (inactive),inactive,44.4% (inactive)
O=C(c1coc(=O)c(Br)c1)N1CCOCC1,718,2.4% (inactive),-137% (inactive),181,-0.0624,0.26,0.186,-4.7% (inactive),-0.429 (inactive),3.1e-07 (inactive),0.00447 (inactive),inactive,14.2% (inactive)
CCOC(=O)C(C(=O)OCC)N(C#N)c1nc(SC)nc(N(C)C)n1,607,-2.8% (inactive),42.8% (inactive),86.4,-3.26,2.37,4.3,33.3% (inactive),-0.457 (inactive),-5e-05 (inactive),0.00538 (inactive),inactive,-15.2% (inactive)
CSc1nc2sc3c(c2c2nncn12)CCC3,595,-9.4% (inactive),-93% (inactive),148,-0.00236,-1.35,-0.539,-13.3% (inactive),-0.46 (inactive),-9.7e-05 (inactive),0.00506 (inactive),inactive,46.8% (inactive)
Cc1sc(-n2c(C)cc(/C=N/n3cnnc3)c2C)c(C#N)c1C,408,1.9% (inactive),29.3% (inactive),85.2,-1.21,-0.424,0.842,3.56% (inactive),-0.546 (inactive),-9.2e-05 (inactive),0.00473 (inactive),inactive,14% (inactive)
O=C(Oc1oc(-c2ccco2)nc1C=Nc1ccccc1)c1ccco1,504,15% (inactive),-2% (inactive),108,-2.44,1.67,-0.418,22.1% (inactive),-0.504 (inactive),-3.8e-05 (inactive),0.0053 (inactive),inactive,38.4% (inactive)
COCCNc1oc(-c2ccc(F)cc2)nc1C#N,631,-8.1% (inactive),-48.8% (inactive),162,1.98,-0.407,1.1,24% (inactive),-0.446 (inactive),-6.5e-05 (inactive),0.00617 (inactive),inactive,-8.51% (inactive)
CC(O)CNc1nc2c(c(=O)n(C)c(=O)n2C)n1CCc1ccccc1 (stereo not given),710,-2.3% (inactive),-92.1% (inactive),180,0.422,-1.99,1.04,5.95% (inactive),-0.464 (inactive),-0.000209 (active),0.00739 (inactive),inactive,23% (inactive)
CC(NC(=O)Nc1ccc(O)cc1)(C(F)(F)F)C(F)(F)F,709,-15.9% (inactive),-16.4% (inactive),151,-0.386,1.06,0.803,-3.95% (inactive),-0.461 (inactive),-4.3e-05 (inactive),0.00553 (inactive),inactive,0.534% (inactive)
COc1cccc(OC)c1C(=O)Nc1nc2ccc(S(C)(=O)=O)cc2s1,388,-2.4% (inactive),-8.7% (inactive),109,0.854,0.658,-1.02,6.04% (inactive),-0.409 (inactive),-1e-05 (inactive),0.00408 (inactive),inactive,19.4% (inactive)
COC(=O)c1ccccc1NC(=O)C1COc2ccccc2O1 (stereo not given),655,-10% (inactive),1.5% (inactive),169,1.14,-0.164,-1.54,-0.674% (inactive),-0.465 (inactive),-5.2e-05 (inactive),0.00637 (inactive),inactive,3.4% (inactive)
Nc1nc2n(n1)C(c1cccs1)CC(c1ccc(Br)cc1)N2 (stereo not given),409,-1% (inactive),-13.7% (inactive),149,-0.806,0.38,0.438,5.65% (inactive),-0.443 (inactive),-9.3e-05 (inactive),0.0057 (inactive),inactive,21.9% (inactive)
O=c1[nH]cnc2c1cnn2Cc1ccccc1,509,-2.1% (inactive),-58.3% (inactive),145,0.233,-0.586,0.288,-3.97% (inactive),-0.354 (inactive),-5.1e-05 (inactive),0.00657 (inactive),inactive,-9.15% (inactive)
CCSc1nnc(NC(=O)C(C(F)(F)F)C(F)(F)F)s1,702,-5% (inactive),-40.7% (inactive),146,-0.0594,-1.31,-1.04,-0.233% (inactive),-0.449 (inactive),-4.7e-05 (inactive),0.00555 (inactive),inactive,21.1% (inactive)
CCCCN(CCCC)C(=O)CSc1nnc2n(C)c(=O)c3c4c(sc3n12)CCCC4,496,-18.2% (inactive),-94.2% (inactive),142,2.28,-1.51,-0.0585,7.93% (inactive),-0.463 (inactive),-4.6e-05 (inactive),0.00616 (inactive),inactive,84% (active)
N#Cc1c2c(c(-c3ccco3)[nH]c1=O)CCCC2,576,-5% (inactive),-60.2% (inactive),152,-0.652,0.857,0.409,-5.81% (inactive),-0.435 (inactive),-0.000117 (inactive),0.00432 (inactive),inactive,17% (inactive)
Cc1ccc(C2CC(c3cccs3)n3nc(N)nc3N2)cc1 (stereo not given),390,-2% (inactive),-110% (inactive),149,-0.677,0.494,-0.466,3.56% (inactive),-0.429 (inactive),-0.000111 (inactive),0.00581 (inactive),inactive,31.5% (inactive)
CC12CN3CC(C)(CN(C1)C3c1ccc(Cl)cc1Cl)C2O (stereo not given),486,-4% (inactive),-90.6% (inactive),121,-2.88,1.19,-1.32,-0.584% (inactive),-0.52 (inactive),-6.5e-05 (inactive),0.0049 (inactive),inactive,-8.3% (inactive)
Nc1nnnn1/N=C/c1cccc(Oc2ccccc2)c1,539,-12.1% (inactive),65.8% (inactive),88.7,1.62,-1.31,-1.66,21% (inactive),-0.523 (inactive),-1.8e-05 (inactive),0.00678 (inactive),inactive,13.4% (inactive)
Nc1c(C(=O)NCc2ccco2)sc2nc(N3CCOCC3)c3c(c12)CCCC3,510,-3.3% (inactive),21.6% (inactive),169,-0.827,1.22,1.35,7.93% (inactive),-0.0309 (active),4.6e-08 (inactive),0.00375 (inactive),inactive,7.67% (inactive)
Cc1cccn2c(=O)c3cc(C(=O)NCc4cccnc4)c(=N)n(C)c3nc12,734,7.8% (inactive),-3.9% (inactive),154,-0.252,0.503,1.16,7.83% (inactive),-0.403 (inactive),-4.4e-05 (inactive),0.00535 (inactive),inactive,2.07% (inactive)
CCCCc1[nH]c(=O)c(C#N)c2c1CSC(C)(C)C2,551,0.5% (inactive),-122% (inactive),132,0.749,0.642,-1.4,17.4% (inactive),-0.482 (inactive),-0.000112 (inactive),0.00497 (inactive),inactive,0.152% (inactive)
COc1ccc(CN(C)CCc2ccccn2)c(OC)c1OC,494,-4.5% (inactive),-90.8% (inactive),151,-1.25,-0.772,0.512,-3.95% (inactive),-0.419 (inactive),-3.4e-05 (inactive),0.00521 (inactive),inactive,18.3% (inactive)
